# From PubChem BioAssay (NCATS)
# Records with an inconclusive call do not appear. Active and inactive are the calls of the source. Unless noted, calls come from the whole dose curve; as a rule, active = well fitted inhibition curve with a large enough effect; inconclusive = small, poorly fitted or top-dose-only effect; inactive = flat fitted curve, though single readings scatter.
# Legend:
# [1] = qHTS drug screen for cell cycle checkpoint inhibitors in PARPi-resistant BRCA-mutant ovarian cancer cell lines. (AID 1963452; calls by dose curve); conditions: PEO1/OlaR viability, CellTiter-Glo luminescence, 96 h; for Z-AUC: stronger effect = lower value
# In short: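 PEO1, PEO4 and PEO1/OlaR ovarian cancer cells, 600 per well, exposed 96 h at 37C to a dilution series. Viability read by CellTiter-Glo luminescence, normalized to DMSO and empty wells; activity summarized as Z-AUC.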
# [2] = qHTS for identification of novel therapeutic agents for treatment of microphthalmiaassociated transcription factor (MiT) renal cell carcinoma (RCC) (AID 1963991; calls by dose curve); conditions: CellTiter-Glo, 48 h; for z-score: stronger effect = lower value
# In short: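 Three TFE3-fusion RCC lines (UOK109, UOK124, UOK145), 500 cells/well in complete medium, were treated with MIPE 4.0 compounds for 48 hours at 37 C. Viability was by CellTiter-Glo luminescence, normalized to DMSO (100%) and empty wells (0%); curves fitted over 11 concentrations.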
# [3] = qHTS profiling for inhibitors of Plasmodium falciparum proliferation (AID 504749);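 for activity, negative = inhibition: 0% = DMSO vehicle and full inhibition = artemisinin control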; for all read-outs here: nearly all actives have a fitted effect of over 60% in size; conditions: P. falciparum in erythrocytes, SYBR Green DNA, 72 h; for activity, negative = inhibition: at 28.7 µM (top of the series)
# In short: (§1)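 SYBR Green fluorescence (ex 485 nm, em 535 nm) reports parasite DNA after 72 h compound exposure of infected red cells at 0.3% parasitemia, 2.5% hematocrit; signal normalized to 0.29 uM artemisinin and vehicle wells.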
# 3D7 = assay: as above; conditions: P. falciparum in erythrocytes, SYBR Green DNA, 72 h; series mostly up to 28.7 µM
# In short: as §1
# 7G8 = assay: as above; conditions: P. falciparum in erythrocytes, SYBR Green DNA, 72 h; series mostly up to 28.7 µM
# In short: as §1
# ATS189 = assay: as above; conditions: P. falciparum in erythrocytes, SYBR Green DNA, 72 h; series mostly up to 28.7 µM
# In short: as §1
# C2A = assay: as above; conditions: P. falciparum in erythrocytes, SYBR Green DNA, 72 h; series mostly up to 28.7 µM
# In short: as §1
# CP185 = assay: as above; conditions: P. falciparum in erythrocytes, SYBR Green DNA, 72 h; series mostly up to 28.7 µM
# In short: as §1
# CP191 = assay: as above; conditions: P. falciparum in erythrocytes, SYBR Green DNA, 72 h; series mostly up to 28.7 µM
# In short: as §1
# AA1029 = assay: as above; conditions: P. falciparum in erythrocytes, SYBR Green DNA, 72 h; series mostly up to 28.7 µM
# In short: as §1
# AS120 = assay: as above; conditions: P. falciparum in erythrocytes, SYBR Green DNA, 72 h; series mostly up to 28.7 µM
# In short: as §1
# ATS95 = assay: as above; conditions: P. falciparum in erythrocytes, SYBR Green DNA, 72 h; series mostly up to 28.7 µM
# In short: as §1
# [4] = measured here: PEO1 parental Z-AUC
# [5] = TFE3-RCC UOK109 viability, measured here: UOK109 Z-AUC
# [6] = TFE3-RCC viability, measured here: UOK124 Z-AUC
# [7] = TFE3-RCC viability, measured here: UOK145 Z-AUC
# Potency is the fitted concentration of half-maximal effect.
structure (smiles),measurement,setting,value
Cc1cc2c(cc1C1(c3ccc(C(=O)O)cn3)CC1)C(C)(C)CCC2(C)C,Z-AUC,[1],-0.226 (inactive)
same,Z-AUC,[1]; [4],0.647
same,Z-AUC,[1]; measured here: PEO4 Z-AUC,0.601
same,z-score,[2]; [5],1.13
same,z-score,[2]; [6],-2.74
same,z-score,[2]; [7],0.66
CCOC(=O)[C@@H](N)CCC(=O)N[C@@H](CSCc1ccccc1)C(=O)N[C@@H](C(=O)OCC)c1ccccc1,Z-AUC,[1],1.2 (inactive)
same,Z-AUC,[1]; [4],1.04
same,Z-AUC,[1]; measured here: PEO4 Z-AUC,1.07
same,z-score,[2]; [5],-0.0164
same,z-score,[2]; [6],0.492
same,z-score,[2]; [7],0.0682
CN1C(=O)C(Cc2c[nH]c3ccccc23)NC1=S (stereo not given),Z-AUC,[1],-0.877 (inactive)
same,Z-AUC,[1]; [4],-0.326
same,Z-AUC,[1]; measured here: PEO4 Z-AUC,-0.823
same,z-score,[2]; [5],0.322
same,z-score,[2]; [6],0.546
same,z-score,[2]; [7],0.284
CN1CCN2c3ncccc3Cc3ccccc3C2C1 (stereo not given),Z-AUC,[1],-0.118 (inactive)
same,Z-AUC,[1]; [4],-0.0867
same,Z-AUC,[1]; measured here: PEO4 Z-AUC,0.472
same,z-score,[2]; [5],0.418
same,z-score,[2]; [6],0.445
same,z-score,[2]; [7],0.581
same,"activity, negative = inhibition",[3]; parasite line A,-2.79% (inactive)
same,"activity, negative = inhibition",[3]; parasite line B,7.38% (inactive)
same,Potency,3D7,inactive
same,Potency,7G8,11200 nM (active)
same,Potency,ATS189,inactive
same,Potency,C2A,inactive
same,outcome,CP185,inactive
same,outcome,CP191,inactive
COc1ccc(C=CC(=O)Nc2ccccc2C(=O)O)cc1OC,z-score,[2]; [5],0.299
same,z-score,[2]; [6],1.48
same,z-score,[2]; [7],-0.0429
CC1(C)CC(=O)c2c(C(F)(F)F)nn(-c3ccc(C(N)=O)c(NC4CCC(O)CC4)c3)c2C1 (stereo not given),Potency,[1],219 nM (active)
same,Z-AUC,[1]; [4],-1.53
same,Z-AUC,[1]; measured here: PEO4 Z-AUC,-1.31
same,Potency,"[2]; TFE3-RCC UOK109 viability, active = Z-AUC below -0.8 in all three lines",372 nM (active)
same,z-score,[2]; [5],-1.31
same,z-score,[2]; [6],-0.879
same,z-score,[2]; [7],-1.53
COc1cc(C=CC(=O)O)ccc1O,z-score,[2]; [5],-0.0784
same,z-score,[2]; [6],0.112
same,z-score,[2]; [7],0.103
Clc1ccc(COC(Cn2ccnc2)c2ccc(Cl)cc2Cl)c(Cl)c1 (stereo not given),Z-AUC,[1],-0.245 (inactive)
same,Z-AUC,[1]; [4],0.118
same,Z-AUC,[1]; measured here: PEO4 Z-AUC,-0.196
same,Potency,[3]; parasite line B,2820 nM (active)
same,Potency,7G8,708 nM (active)
same,Potency,AA1029,4470 nM (active)
same,Potency,AS120,2000 nM (active)
same,Potency,ATS95,3980 nM (active)
O=C(O)c1nc(=O)[nH]c(=O)[nH]1,Z-AUC,[1],0.306 (inactive)
same,Z-AUC,[1]; [4],-0.133
same,Z-AUC,[1]; measured here: PEO4 Z-AUC,-0.258
same,z-score,[2]; [5],1.29
same,z-score,[2]; [6],0.587
same,z-score,[2]; [7],1.2
same,"activity, negative = inhibition",[3]; parasite line A,-16.8% (inactive)
same,"activity, negative = inhibition",[3]; parasite line B,-28.2% (inactive)
same,Potency,3D7,inactive
same,Potency,7G8,inactive
same,Potency,AA1029,inactive
same,Potency,AS120,inactive
same,Potency,ATS189,inactive
same,Potency,ATS95,inactive
same,Potency,C2A,inactive
same,outcome,CP185,inactive
same,outcome,CP191,inactive
